# HEK293 viab: cell viability loss counter-screen; 150,000 compounds, 0.12% hits; HEK-293-SNCA-luc viability, GF-AFC fluorescence, 24 h; AID 1671193; Potency, µM (doses to about 57.1 µM), for the others: at the highest dose activity change, negative = cytotoxicity, hits mostly cytotoxic;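 also: potency is read from the fitted curve at half-maximal effect; 0% = DMSO-treated cells and -100% = medium-only wells without cells; nearly all actives have a fitted effect of over 30% in size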
#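 HEK-293-SNCA-luc cells (1500/well) plated 24 h, then exposed 24 h to a dilution series; GF-AFC added 30 min at 37C, fluorescence 405/540 nm; normalised to medium-only and DMSO wells, Hill fit.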
# IP6K1 inhibitor: IP6K1 kinase inhibition | Q92551 | IP6K1 kinase, ADP-Glo luminescence, 2 h; stronger effect = lower value | activity change, % (series mostly up to about 58 µM) | 140,000 compounds, 0.81% hits | AID 1645851; in the data active = activity change below about -25%; also: % is scaled to controls: 0 for no effect and ±100 for the full control effect
# Target sequence (Q92551 whole entry, looked up): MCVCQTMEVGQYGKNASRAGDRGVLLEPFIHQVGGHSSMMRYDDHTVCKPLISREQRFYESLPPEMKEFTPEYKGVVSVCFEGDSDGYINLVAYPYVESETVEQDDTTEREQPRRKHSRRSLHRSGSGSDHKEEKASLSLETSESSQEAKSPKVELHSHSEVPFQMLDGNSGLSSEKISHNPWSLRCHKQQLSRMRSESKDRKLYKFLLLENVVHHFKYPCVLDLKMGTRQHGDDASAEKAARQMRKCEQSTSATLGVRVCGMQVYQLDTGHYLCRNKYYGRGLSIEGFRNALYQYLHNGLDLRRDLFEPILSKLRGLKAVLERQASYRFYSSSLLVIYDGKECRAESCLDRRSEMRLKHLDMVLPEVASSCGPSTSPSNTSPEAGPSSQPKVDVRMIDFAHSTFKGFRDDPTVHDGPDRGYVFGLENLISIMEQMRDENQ
#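 ADP-Glo luminescence measures ADP made by human IP6K1 during a 2 h RT reaction with ATP/IP6 (mix at 1.3 mM/130 uM); top library doses 57.5 and 19.1 uM final.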
# SNCA expr inhib: SNCA gene expression inhibition | AID 1671194 | 140,000 compounds, 0.17% hits | Potency, µM (doses to about 57.2 µM), for the others: at the highest dose activity change, negative = inhibition, most hits filed as inhibitors | HEK-293 SNCA-luciferase knock-in, luminescence, 24 h;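 also: potency is read from the fitted curve at half-maximal effect; plate controls were DMSO cells for no effect and cell-free wells for full effect; nearly all actives have a fitted effect of over 45% in size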
# KDM5B inhibitor: KDM5B demethylase inhibition. Q9UGL1. KDM5B demethylase, FDH-coupled NADH fluorescence (FDH is formaldehyde dehydrogenase). Potency, µM (titrated, usually from 57.7 µM), hits mostly inhibitors. 220,000 compounds, 2.6% hits; also: potency is read from the fitted curve at half-maximal effect; 0% is about no effect; nearly all actives have a fitted effect of over 70% in size
#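 KDM5BΔAP (200 nM final) in 50 mM HEPES pH 7.5, 0.01% Tween-20 was preincubated 10 min at RT with compound over a concentration range. Substrate mix (H3K4me3 12.5 µM, α-KG 25 µM, Fe²⁺, ascorbate, NAD⁺, FDH) was added, and NADH fluorescence change over 30 min gave dose-response curves.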
# IP6K1 conf: confirmation of human IP6K1 inhibitors. shares compounds with IP6K1 inhibitor. recombinant IP6K1 kinase, ADP-Glo luminescence, 2 h. Potency, µM (doses to about 49 µM), inactives show at the top dose activity change, negative = inhibition, hits mostly inhibitors. 1,200 compounds, 13% hits; also: potency is read from the fitted curve at half-maximal effect; % is scaled to controls: 0 for no effect and ±100 for the full control effect; nearly all actives have a fitted effect of over 65% in size
# * hit, by the source's call; i = inactive; ? = inconclusive; / = not tested or not shown; [ ] = dose if it differs, or a comment. This is a sample that favours compounds with a hit; in the whole collection about 3% have one here. Unless noted, calls follow the shape of the dose curve; as a rule, active = well fitted curve in the direction sought with a large enough effect; inconclusive = small, poorly fitted or top-dose-only effect, or another doubt; inactive = no such curve, though single readings can be large; an effect the other way counts as inactive or inconclusive.
SMILES,HEK293 viab,IP6K1 inhibitor,SNCA expr inhib,KDM5B inhibitor,IP6K1 conf
COc1ccc(-c2nc(-c3c(C)noc3C)cc3[nH]c(C)cc23)cn1,-15.9%[87.6 µM],-31.4*,48.1%[87.6 µM],35.5µM*,?
CCOC(=O)c1ccc(NC(=O)c2csc3c2CCCC3)cc1,0.2%,-32.9*,90.5%,?,?
Cc1ccc(NC(=O)C2CC(=O)N(c3n[nH]c4cccc(F)c34)C2)nc1 (stereo not drawn),-10.6%,-10.0,1.0%,i,/
COc1ccc(N2CCN(CC(O)COc3c(OC)cccc3OC)CC2)cc1 (stereo not drawn),7.4%,-45.8*,51.2%,?,-14.9%
Cc1c(C)n(C)c2ccc(C(=O)N3CCN(c4ccccc4)CC3)cc12,9.3%,-26.9*,10.6%,i,-17.1%
COc1ccc2nc(/C(C#N)=C\c3ccc(C)o3)[nH]c2c1,/,/,/,i,/
O=C1OC2C3CC(C2Sc2ccccc2)C(C(=O)O)C13 (stereo not drawn),/,/,/,i,/
O=C(c1ccccc1)n1nc(-c2ccco2)nc1NCc1ccccc1Cl,4.9%,-30.6*,67.8%,?,-22.0%
O=C(NCc1cccs1)c1ccc2c(c1)sc1nc(-c3ccccc3)cn12,-16.3%,-25.4*,143.1%,?,?
FC(F)(F)c1ccnc(N2CCC(OCc3cccnc3)CC2)n1,-14.5%,9.5,?,i,/
COc1ccc(F)cc1-c1cccc(C(=O)NCC(=O)NCCCc2ccccc2)c1,/,5.5,/,/,/
O=C1C(SCCO)=C(SCCO)C(=O)c2ccccc21,1.0%,/,?,/,10.3µM*
O=C(Nc1cccnc1)c1cc(-c2ccccc2F)cc2c1OCCN2Cc1cccnc1,?,-49.2*,?,35.5µM*,?
O=C(Nc1ccc2ncnc(N3CCCCC3)c2c1)c1ccsc1,?,4.5,-15.8%,i,/
COCC(=O)Nc1cccc(-c2nc3cccnc3s2)c1,5.9%,-26.8*,120.5%,?,?
CN(Cc1cnn(C)c1)C(=O)C1C2C(=O)N(Cc3ccc(F)cc3)C[C@@]23C=C[C@@H]1O3 (stereo partly drawn),-4.6%,-41.6*,-19.9%,i,-13.1%
CNC(=O)c1cc2cc(-c3c(C)noc3C)nc(-c3ccccc3OC)c2o1,-1.3%[87.6 µM],-14.0,32.4%[87.6 µM],?,/
O=C(NC1CC1)c1ccc2nnc(-c3cncc(Cl)c3)n2c1,-0.1%[87.6 µM],7.5,-8.0%[87.6 µM],/,/
O=c1cc(-c2ccccc2)oc2ccccc12,21.9%,-29.8*,205.6%,/,?
Nc1nc(Nc2ccc(S(N)(=O)=O)cc2)nn1C(=O)c1c(F)cccc1F,?,-35.2*,?,/,?
Cc1cc2c(-c3ccc(CO)cc3)nc(-c3c(C)noc3C)cc2[nH]1,-6.8%[87.6 µM],-13.6,57.6%[87.6 µM],i,/
COc1ccc(-c2nc(-c3c(C)noc3C)cc3cc(CN(C)C)oc23)cn1,-3.4%[87.6 µM],-48.7*,-10.8%[87.6 µM],31.6µM*,?
COc1ccc(N2CCN(CC(O)COc3ccccc3C(C)(C)C)CC2)cc1 (stereo not drawn),5.4%,-26.9*,?,?,?
Cc1nn2c(c1-c1ccccc1Oc1ccccc1)N(Cc1cccc(O)c1)CCC2,?,8.7,?,?,/
Cc1ccc(C)c(Cn2cc(S(=O)(=O)c3ccc(Cl)cc3)c(=O)c3cc(F)ccc32)c1,9.8%,-25.0*,-3.0%,i,6.0%
CN(C)C[C@@H]1CN(S(C)(=O)=O)C[C@H]1NC(=O)c1ccncc1,-2.9%,26.1,13.1%,i,/
C#C[C@]1(OC(C)=O)CC[C@H]2[C@@H]3CCC4=C/C(=N/O)CC[C@@H]4[C@H]3CC[C@@]21CC,33.2%[23.9 µM],-59.1*,112.2%[25.6 µM],/,?
COCCn1c(SCCOc2ccc(Cl)cc2)nnc1-c1ccccc1,/,/,/,i,/
O=C(NC1CCCCCC1)c1csc2ccccc12,/,/,/,i,/
